About 8,600 (12%) of roughly 69,000 compounds showed an effect of 50% or more. The entries come from a sample that favours strong results as a whole.
System: Plasmodium berghei
Test: Screen against P. berghei liver stage (PbLuc), transformed with Luciferase, at 10uM
Type: functional, HepG2
Details: tested at 10 uM

Going from `CC(=O)Nc1nc(C(=O)N2CCCC2Cn2cccn2)cs1` (stereo not given) to `CC(Cn1cccn1)NC(=O)Nc1nncs1` (stereo not given), the INHIBITION falls from 37.3% to -39.7%.

Compared with `CN(C(=O)Cn1nc(-c2ccc(F)cc2)ccc1=O)C1CCS(=O)(=O)C1` (stereo not given), `CCN(C)C[C@@H]1CN(C(=O)c2cc(-c3ccc(F)cc3)n[nH]2)C[C@@H]1CO` is higher in INHIBITION: 13.4% for the first, 43.9% for the second.

Compared with `c1cnnc(N2CCCC2CNCc2csc(-c3ccco3)n2)c1` (stereo not given), `Cc1nc(C)c(CN2CCOC(CNc3cccnn3)C2)s1` (stereo not given) is higher in INHIBITION: 31.95% for the first, 41.5% for the second.

Compared with `Cc1ncsc1C(=O)N(Cc1cccs1)C1CC1`, `Cc1ncsc1C(=O)NCCNC(=O)Cc1cccc(F)c1` is lower in INHIBITION: 6.25% for the first, -89.6% for the second.

First: CCCNCc1cn(C)nc1-c1cccnc1
Second: CC(C)(C)c1nc(CC(=O)Nc2cnccc2O)cs1
The INHIBITION of the first is lower: 2.74% for the first, 52.5% for the second.

First: COc1c(C2CCCN2C(=O)c2csc(C3CC3)n2)c(C)nn1C (stereo not given)
Second: COc1ccnc(N2CCN(C(=O)c3csc(C)n3)CC2)n1
The INHIBITION of the first is lower: -21.5% for the first, -12.6% for the second.

Going from `CC(C)Nc1cccc(CC2CCN(C)C2)n1` (stereo not given) to `CC(C)CN1CCCC(c2nc(O)c3cc(F)ccc3n2)C1` (stereo not given), the INHIBITION rises from -52.6% to 20.1%.

Going from `COCC1CN(Cc2c(C)noc2C)Cc2ccnn2C1` (stereo not given) to `CCOc1nnc(CN(C)C2CCCN(c3ccc(C)nn3)C2)s1` (stereo not given), the INHIBITION rises from 15.9% to 46.7%.

First: CC(C)N1CC(C(=O)N2CCc3c(nc(CC4CC4)[nH]c3=O)C2)CC1=O (stereo not given)
Second: CC(C)N1CCCC(C(=O)N2CCc3c(nc(CC4CC4)[nH]c3=O)C2)C1 (stereo not given)
The INHIBITION of the first is lower: 20.6% for the first, 26.9% for the second.

Compared with `CC(C)N1CCC(C(=O)N2CCc3c(nc(CC4CC4)[nH]c3=O)C2)CC1`, `CC(C)N1CCC(c2cnc(-c3cn[nH]c3)cn2)CC1` is lower in INHIBITION: 53.8% for the first, 20.5535% for the second.

Going from `c1csc(CN2CCn3c(Cn4cncn4)cnc3C2)c1` to `CC(=O)N1CC(=O)N(c2cccnc2)CC12CCN(Cc1nccs1)C2` (stereo not given), the INHIBITION falls from 20.6% to -3.52%.

First: c1ccc(CN2CCOC3CNCC[C@H]32)cc1 (stereo not given in full)
Second: O=C(c1ccccc1)N1CCOC2CNCC[C@H]21 (stereo not given in full)
The INHIBITION of the first is higher: 55.5% for the first, 28.5% for the second.

Going from `N#Cc1cccc(CN2CCO[C@@H]3CNC[C@@H]32)c1` to `Cc1nccc(C2CCCCN2Cc2ccccc2)n1` (stereo not given), the INHIBITION rises from 16.9% to 20.8%.

Going from `O=C(O)c1ccn(-c2ccccc2NS(=O)(=O)c2cccc(Cl)c2F)n1` to `O=C(Nc1ccccn1)c1ccc(F)c(S(=O)(=O)NC2CC2)c1`, the INHIBITION falls from 32.9% to 4.34%.

First: CN(C)C(=O)CO[C@@H]1CN(Cc2ccccc2F)[C@@H]2CCCO[C@@H]21
Second: CN(Cc1ccco1)[C@@H]1CN(C(=O)c2cnccn2)C[C@@H]2CCCO[C@@H]21
The INHIBITION of the first is higher: -1.83% for the first, -2.17% for the second.

First: c1cnc2c(c1)cc([C@H]1CCCO1)n2CCN1CCCCC1
Second: O=C(CN1CCOCC1)N1CCC(c2cc(N3CCCC3)ncn2)CC1
The INHIBITION of the first is higher: 35.3% for the first, -85.6% for the second.

Compared with `CC(C)c1cc(C(=O)N2CCOC3(CCCC3)C2)no1`, `CC(C)c1cc(C(=O)N2CCOC3(CCNCC3)C2)no1` is lower in INHIBITION: 50.4% for the first, 28.2% for the second.

First: Cc1ccc(C(=O)N2CCOC3(CCCC3)C2)c(=O)[nH]1
Second: Cc1ccc(C(=O)N2CCC3(CCCCC3)C2)c(=O)[nH]1
The INHIBITION of the first is higher: 51.7% for the first, 21.7% for the second.

First: CC(C)c1cc(C(=O)N2CCCC3(CCNC3)C2)no1 (stereo not given)
Second: Cc1ccc(C(=O)N2CCC3(CCCC3)CC2)c(=O)[nH]1
The INHIBITION of the first is higher: 40.2% for the first, 37.1% for the second.

First: CC(C)NC(=O)[C@H]1C[C@H]2CN(C(=O)NCc3ccccc3)C[C@@H]1O2
Second: CCN(CC)C(=O)c1nc2c(s1)CCN(C(=O)Nc1ccccc1)CC2
The INHIBITION of the first is lower: -43.8% for the first, 58.3% for the second.

Compared with `CCn1nc(C)c(C(=O)Nc2ccc3c(c2)C(C)(C)C(=O)N3C)c1C`, `CCC(C)[C@H](NC(=O)c1cc(Br)ccc1-n1cnnn1)C(=O)OC` (stereo not given in full) is higher in INHIBITION: 23.4% for the first, 34.7% for the second.

Compared with `Cc1nc(C)n(C2CCCN(C(=O)c3ccc(CN(C)C)cc3)C2)n1` (stereo not given), `Cc1nccn1C1CCCN(C(=O)c2cccc(S(C)(=O)=O)c2)C1` (stereo not given) is higher in INHIBITION: 5.45% for the first, 19.5% for the second.

Compared with `Cc1cccc(CN(Cc2ccccn2)Cc2ncc(C(C)(C)C)o2)c1`, `CCN(Cc1cccc(Cl)c1)Cc1ncc(C(C)(C)C)o1` is lower in INHIBITION: 71.5% for the first, 49% for the second.

First: Cc1ccc(CN(C)Cc2ncc(C(C)(C)C)o2)o1
Second: CCN(Cc1ncc(C(C)(C)C)o1)Cc1ccccc1C
The INHIBITION of the first is lower: 46.4% for the first, 53.3% for the second.

First: Cc1cccc(CN(Cc2ccccn2)S(=O)(=O)N(C)C)c1
Second: Cc1cccc(CN(Cc2ccccn2)S(=O)(=O)N(C)C(C)C)c1
The INHIBITION of the first is higher: -1.38% for the first, -12.4% for the second.

Compared with `CC(C)(C)c1cnc(CNc2cccc(Cn3cnnc3)c2)o1`, `Cc1cccc(NCc2ncc(C(C)(C)C)o2)c1` is higher in INHIBITION: -17.6% for the first, 72.2% for the second.

Compared with `Cc1ccc(NCc2ncc(C(C)(C)C)o2)c(Cl)c1`, `COC(=O)[C@@H]1Cc2[nH]cnc2CN1Cc1cc2ccccc2o1` is higher in INHIBITION: -26.2% for the first, 56.8% for the second.

Going from `Nc1ncc(-c2cccc(NC(=O)[C@@H]3CCCCN3)c2)cn1` to `O=C([C@@H]1Cc2[nH]cnc2CN1Cc1cc2ccccc2o1)N1CCCC1`, the INHIBITION falls from 14.5% to -67.6%.

First: Cc1cncc(C(=O)N2C[C@H]3CCC[C@@]3(COc3ccccn3)C2)c1
Second: Cc1ccnc(OC[C@@]23CCO[C@@H]2CCN(c2ncc(F)cn2)C3)n1
The INHIBITION of the first is higher: 24.5% for the first, 16.9% for the second.

Going from `CN(C)S(=O)(=O)N1CC[C@H]2OCC[C@@]2(COc2cccnc2)C1` to `CCc1ccc(CN2CC[C@@H]3CN(S(C)(=O)=O)CCO[C@@H]3C2)o1`, the INHIBITION rises from 33% to 42.6%.

Compared with `O=C(c1cc(-n2cccn2)ccc1Cl)N1CCCC(N2CCCC2)C1` (stereo not given), `O=C(c1cc(F)ccc1O)N1CCN(C2CCOCC2)CC1` is lower in INHIBITION: 14.6% for the first, 3.84% for the second.

Compared with `CCOc1cccc2c1OCC(=O)N(c1ccc3c(c1)OCCO3)C2`, `CCOc1cccc2c1OCC(=O)N(c1ccc3c(c1)OCO3)C2` is lower in INHIBITION: 56.5% for the first, 14.9% for the second.

First: CCOc1cccc2c1OCC(=O)N(c1ccc(N(C)C)cc1)C2
Second: Cc1ccoc1C(=O)N1CCc2ccc(=O)n(CCN(C)C)c2CC1
The INHIBITION of the first is higher: 45.5% for the first, -16.2% for the second.

Going from `COCC(=O)N1CCc2nc(C(=O)Nc3cccnc3)sc2CC1` to `CNC(=O)N1CCc2nc(C(=O)Nc3cccnc3)sc2CC1`, the INHIBITION rises from -52.3% to 42.6%.

Compared with `NC(=O)c1nc2c(s1)CCN(C(=O)Nc1cccc(Cl)c1)CC2`, `NC(=O)c1nc2c(s1)CCN(C(=O)Nc1ccccc1)CC2` is lower in INHIBITION: 80.2% for the first, 40.5% for the second.

Going from `O=C(c1ccc(Cl)cc1)N1CCc2nc(C(=O)N3CCCC3)sc2CC1` to `O=C(Nc1ccccc1)N1CCc2nc(C(=O)N3CCCC3)sc2CC1`, the INHIBITION rises from -29.3% to 89.1%.

Going from `CNC(=O)c1nc2c(s1)CCN(C(=O)c1ccccc1)CC2` to `NC(=O)c1nc2c(s1)CCN(Cc1ccccc1)CC2`, the INHIBITION rises from 1.9% to 12.1%.

First: Cc1ccc(CN2C[C@@H]3COC[C@H](NS(C)(=O)=O)[C@@H]3C2)s1
Second: CNc1nc(C(=O)N2C[C@@H]3CC[C@H]2CN(S(C)(=O)=O)C3)cs1
The INHIBITION of the first is lower: -1.36% for the first, 7.1% for the second.

Compared with `CCNC(=O)NC(C)c1nc(-c2ccc(Br)cc2)no1` (stereo not given), `CC[C@H](C)[C@H](NC(=O)c1ccc(-n2cnnn2)cc1)C(=O)OC` is higher in INHIBITION: 33.5% for the first, 61.2% for the second.

Going from `CNC(=O)C1(N2CCC[C@H]2C(=O)NC2CCCCC2)CCOCC1` to `CC(=O)N1CCC(NC(=O)Cc2csc(C(C)(C)C)n2)CC1`, the INHIBITION rises from -1.36% to 5.91%.

First: c1ccc(N2CCOC(Cc3cccnc3)C2)cc1 (stereo not given)
Second: CN1CC[C@H]2CN(C(=O)c3csc(Cc4ccccc4)n3)C[C@H]21
The INHIBITION of the first is lower: -33.4% for the first, 22.9% for the second.

First: CCN(CC)Cc1nc(Cc2cccc(C(F)(F)F)c2)no1
Second: CCC(C)[C@H](NC(=O)c1cc(F)ccc1-n1cnnn1)C(=O)OC (stereo not given in full)
The INHIBITION of the first is lower: 26.7% for the first, 46.1% for the second.

First: NC(=O)C1CCN(C(=O)NC2CCc3cc(F)ccc32)CC1 (stereo not given)
Second: NC(=O)N1CCCN(C2CCc3ccc(F)cc32)CC1 (stereo not given)
The INHIBITION of the first is lower: 17% for the first, 84.2% for the second.

Compared with `O=C(CN1CCOCC1)N1CCN(C2CCc3ccc(F)cc32)CC1` (stereo not given), `O=C(c1ccccc1)N1CCN(C2CCc3ccc(F)cc32)CC1` (stereo not given) is lower in INHIBITION: 54.4% for the first, 49.4% for the second.

Going from `COCCN1CCCN(C(=O)NC(C)Cn2ccnc2)CC1` (stereo not given) to `CNc1nc(C(=O)N2CCCN(c3ccnc(C)c3)CC2)cs1`, the INHIBITION falls from 26.3% to -10.6%.

Compared with `COC(=O)C1Cc2nc[nH]c2CN1Cc1ccc(Sc2ncccn2)o1` (stereo not given), `CC(C)c1nc(CC(=O)Nc2cnccc2O)cs1` is lower in INHIBITION: 35.7% for the first, 29.4% for the second.

Going from `Cc1cccc(N2CCN(C(=O)CC3(O)CCCC3)C(C)C2)n1` (stereo not given) to `Cc1csc(N2CCCN(C(=O)c3csc(C)n3)CC2)n1`, the INHIBITION rises from -24.2% to 37.9%.

First: CNc1nc(C(=O)N2CCN(c3ccc(Cl)c(Cl)c3)CC2)cs1
Second: Cc1nc(C(=O)N2CCN(c3ccc(Cl)c(Cl)c3)CC2)cs1
The INHIBITION of the first is lower: 86.6% for the first, 90.3% for the second.

Compared with `CNc1nc(C(=O)N2CCN(c3cc(C)nc(C)c3)CC2)cs1`, `CNc1nc(C(=O)N2C[C@@H]3CCN(C)[C@@H]3C2)cs1` is higher in INHIBITION: 34.9% for the first, 55% for the second.

Going from `CC(O)CN(C)C(=O)CCNC(=O)OC(C)(C)C` (stereo not given) to `CC(C)(C)c1nc(CC(=O)NCCC(=O)Nc2ccncc2)cs1`, the INHIBITION rises from 44.9% to 45.4%.

Compared with `CC(=O)N[C@@H]1CN(C(=O)c2cccc(C)c2)C[C@H]1O`, `CC[C@H](C)[C@H](NC(=O)c1cccc(-n2cnnn2)c1)C(=O)OC` is higher in INHIBITION: 0.19% for the first, 30.5% for the second.

Compared with `CC[C@H](C)[C@H](NC(=O)c1ccccc1-n1cnnn1)C(=O)OC`, `CCC(C)[C@H](NC(=O)c1ccc(F)cc1-n1cnnn1)C(=O)OC` (stereo not given in full) is higher in INHIBITION: -14.2% for the first, 51.3% for the second.

Compared with `CCn1cc(-n2cc3nc(N4CCOCC4)[nH]cc-3c2=O)cn1`, `CCN1CCC(NC(=O)Cc2csc(C(C)(C)C)n2)CC1` is higher in INHIBITION: -37.9% for the first, 50.5% for the second.

Compared with `CN1CCC(NC(=O)Cc2csc(C(C)(C)C)n2)CC1`, `CN(C)C(=O)C1CCN(Cc2csc(C(C)(C)C)n2)CC1` is higher in INHIBITION: 47.2% for the first, 56.4% for the second.

Going from `CCc1nc(CN2CCC(C(=O)N(C)C)CC2)cs1` to `CCOC(=O)C1CCN(Cc2csc(C(C)(C)C)n2)CC1`, the INHIBITION falls from 11.8% to -13.3%.

— ChEMBL document CHEMBL4513216, “Probing the Open Global Health Chemical Diversity Library for Multistage-Active Starting Points for Next-Generation Antimalarials” (ACS Infect Dis, 2020)
